Source: PubChem BioAssay (Tox21)
Inconclusive results are not listed. Activity calls are given as the source filed them. Unless noted, the call rests on the fitted dose curve; in most records, active means well fitted cell-killing curve with a large enough effect in the repeat runs; inconclusive means weak or mixed curves, or effect the other way; inactive means no such curve, though single readings can be large or run the other way.
On the % scale 0 is the no-effect control and ±100 the full control effect.

Molecular target: Bile acid receptor (Homo sapiens) (UniProt Q96RI1)
Sequence (Q96RI1 whole entry, looked up): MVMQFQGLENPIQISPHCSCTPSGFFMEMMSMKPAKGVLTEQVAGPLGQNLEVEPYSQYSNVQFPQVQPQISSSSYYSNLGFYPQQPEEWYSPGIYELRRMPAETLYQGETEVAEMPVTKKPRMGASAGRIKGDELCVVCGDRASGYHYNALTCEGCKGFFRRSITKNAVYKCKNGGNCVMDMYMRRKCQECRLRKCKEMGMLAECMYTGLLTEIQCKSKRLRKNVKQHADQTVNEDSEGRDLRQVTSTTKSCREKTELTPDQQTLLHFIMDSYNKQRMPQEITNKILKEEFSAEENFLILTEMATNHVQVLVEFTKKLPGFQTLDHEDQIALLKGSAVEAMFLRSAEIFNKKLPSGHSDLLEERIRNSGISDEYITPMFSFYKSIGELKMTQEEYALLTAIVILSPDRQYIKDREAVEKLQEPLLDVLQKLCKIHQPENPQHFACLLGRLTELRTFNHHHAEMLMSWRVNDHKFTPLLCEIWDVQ
Experiment: qHTS assay to identify small molecule antagonists of the farnesoid-X-receptor (FXR) signaling pathway (AID 743217; active means well fitted inhibition curve with a large enough effect in the signal ratio in the repeat runs, not every such curve was filed as active; the % refers to the signal ratio)
Settings: HEK293T FXR-UAS-bla, beta-lactamase ratio, CDCA-stimulated, 16 h; series mostly up to 62.6 µM; activity change, negative = inhibition: at the top concentration
Summary of the method: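 Antagonist mode: chenodeoxycholic acid at 50 uM final stimulates a UAS-driven beta-lactamase reporter in HEK 293T FXR-bla cells during 16 h, 37C compound exposure. Read-out is FRET substrate fluorescence after 2 h at room temperature.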
With `c1ccc2c(c1)Cc1ccccc1-2` the outcome was “inactive”. For `O=C(O)Cn1c(=O)n(Cc2ccc(Br)cc2F)c(=O)c2ccc(Cl)cc21`, the outcome was “inactive”. For `CCOCCOCCOCCO`, the outcome was “inactive”. With `O=C(O)c1ccc(S(=O)(=O)N(Cl)Cl)cc1` the outcome was “inactive”. For `Clc1ccccn1`, the “activity change, negative = inhibition” value was 7.73% (inactive). In the case of `CCO[Si](CCC#N)(OCC)OCC`, the outcome is reported as “inactive”. With `COC(=O)CCCC(=O)OC` the outcome was “inactive”. For `C=CCc1ccc(OC)c(OC)c1`, the outcome was “inactive”. In the case of `O=S(=O)(O)c1ccccc1`, the outcome is reported as “inactive”.

Tested on: not listed separately
Experiment: qHTS assay to identify small molecule agonists of the farnesoid-X-receptor (FXR) signaling pathway - cell viability counter screen (AID 743218); further: nearly all actives have a fitted effect of over 45% in size
Settings: FXR-bla HEK293T viability, CellTiter-Glo luminescence, 16 h; series mostly up to 62.6 µM; viability change, negative = cytotoxic: at the top concentration
Summary of the method: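 Viability counter screen in the same wells: CellTiter-Glo luminescence, 30 min room-temperature incubation, measured after the beta-lactamase read. Cells were GeneBLAzer FXR-UAS-bla HEK 293T, compound-treated 16 h at 37C.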
For `NCCN1CCNCC1`, the outcome was “inactive”. In the case of `CCCCCCCC=O`, the outcome is reported as “inactive”. With `O=c1[nH]cnc2[nH]ncc12` the “viability change, negative = cytotoxic” value was 12.8% [at 81.1 µM] (inactive). For `c1ccc2c(c1)Cc1ccccc1-2`, the outcome was “inactive”. For `CC1(C)CC(N)CC(C)(CN)C1` (configuration not stated), the outcome was “inactive”. In the case of `CCCCCCO`, the outcome is reported as “inactive”. With `O=C(O)Cn1c(=O)n(Cc2ccc(Br)cc2F)c(=O)c2ccc(Cl)cc21` the outcome was “inactive”. For `OCc1ccccc1`, the outcome was “inactive”. With `Cc1ccc(C(C)C)c(O)c1` the “viability change, negative = cytotoxic” value was -2.98% (inactive). With `C=CC(=O)OCCC(=O)O` the outcome was “inactive”. For `C=CC(C)CCCC(C)(C)O` (configuration not stated), the “viability change, negative = cytotoxic” value was 0.0457% (inactive). With `COCCOC(=O)c1ccccc1C(=O)OCCOC` the “viability change, negative = cytotoxic” value was -4.99% [at 81.1 µM] (inactive). In the case of `CCCCOC(=O)c1ccc(N)cc1`, the outcome is reported as “inactive”. With `CC(CCO)CC(C)(C)C` (configuration not stated) the “viability change, negative = cytotoxic” value was 18.1% (inactive). With `C=CCCCCCCCCC(=O)O` the outcome was “inactive”. With `C=C(C)[C@H]1CC=C(C)C(=O)C1` the outcome was “inactive”. In the case of `CCc1ccccc1CC`, the viability change, negative = cytotoxic is reported as 18.7% [at 13.2 µM] (inactive). For `CCOCCOCCOCCO`, the outcome was “inactive”. In the case of `O=C(O)c1ccc(S(=O)(=O)N(Cl)Cl)cc1`, the outcome is reported as “inactive”. In the case of `Clc1ccccn1`, the outcome is reported as “inactive”. For `COCCCN`, the outcome was “inactive”. For `CN/C(=C\[N+](=O)[O-])NCCSCc1csc(CN(C)C)n1`, the outcome was “inactive”. In the case of `Brc1ccc(Br)c(Br)c1`, the outcome is reported as “inactive”. In the case of `CC1(C)NC(=O)NC1=O`, the “viability change, negative = cytotoxic” value is reported as -0.754% [at 81.1 µM] (inactive). For `CCO[Si](CCC#N)(OCC)OCC`, the “viability change, negative = cytotoxic” value was 26.5% [at 81.1 µM] (inactive). For `Cc1ccc([N+](=O)[O-])cc1S(=O)(=O)O`, the “viability change, negative = cytotoxic” value was 9.38% (inactive). In the case of `O=C(O)c1ccccc1C(=O)O`, the “viability change, negative = cytotoxic” value is reported as 17.5% [at 81.1 µM] (inactive). In the case of `CC1(C)OC[C@@H]2O[C@@]3(C(=O)O)OC(C)(C)O[C@H]3[C@@H]2O1`, the outcome is reported as “inactive”. With `CNC(=S)N(C)C` the outcome was “inactive”. For `O=C1CCCC1`, the outcome was “inactive”. In the case of `CC(O)CC(C)(C)O` (configuration not stated), the outcome is reported as “inactive”. For `COC(=O)CCCC(=O)OC`, the outcome was “inactive”. For `C=CCc1ccc(OC)c(OC)c1`, the “viability change, negative = cytotoxic” value was 3.74% (inactive). For `Cc1ccc(S(=O)(=O)N=C=O)cc1`, the outcome was “inactive”. In the case of `O=S(=O)(O)c1ccccc1`, the “viability change, negative = cytotoxic” value is reported as 1.59% (inactive). For `CN1C(=O)CC[C@H]1c1cccnc1`, the outcome was “inactive”. For `CCNC(=S)NCC`, the outcome was “inactive”. With `C=CC[N+](C)(C)CC=C` the outcome was “inactive”.
